Measurements: the supplement of paper PMC8728848
Changes are numbered by the printed parent chain. The full list was thinned out, with the strongest signals kept by preference.

Tests used:
Test in all cases: glycan array binding signal (z-score within array); higher = stronger binding
[1] = target: Glc(b1-2)Glc(b1-2)Glc(b1-2)Glc(b1-2)Glc(b1-2)Glc(b1-2)Glc(b1-2)Glc(b1-2)Glc; conditions: glycan notation: IUPAC condensed, linker removed
In short: (§1)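 The Consortium for Functional Glycomics database supplied 3228 glycan arrays, of which those lacking an available protein sequence were dropped. The binding signal, a within-array Z-score, was averaged across arrays of the same protein sequence and across linkers. Negative scores can be read as non-binding.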

[2] = target: Glc(b1-3)Glc(b1-3)Glc(b1-3)Glc(b1-3)Glc(b1-3)Glc(b1-3)Glc(b1-3)Glc(b1-3)Glc(b1-3)Glc(b1-3)Glc(b1-3)Glc(b1-3)Glc; conditions: glycan notation: IUPAC condensed, linker removed
In short: as §1

[3] = target: Gal(b1-4)GlcNAc(b1-2)Man(a1-6)[GlcNAc(b1-2)Man(a1-3)]Man(b1-4)GlcNAc(b1-4)[Fuc(a1-6)]GlcNAc; conditions: glycan notation: IUPAC condensed, linker removed
In short: as §1

[4] = target: Gal(b1-4)GlcNAc(b1-2)[Gal(b1-4)GlcNAc(b1-4)]Man(a1-3)[Gal(b1-4)GlcNAc(b1-2)[Gal(b1-4)GlcNAc(b1-6)]Man(a1-6)]Man(b1-4)GlcNAc(b1-4)GlcNAc; conditions: glycan notation: IUPAC condensed, linker removed; mutation: D151N
In short: as §1

[5] = target: GlcNAc(b1-2)Man(a1-3)[GlcNAc(b1-2)Man(a1-6)]Man(b1-4)GlcNAc(b1-4)GlcNAc; conditions: glycan notation: IUPAC condensed, linker removed; mutation: D151N
In short: as §1

[6] = target: GlcNAc(b1-2)[GlcNAc(b1-4)]Man(a1-3)[GlcNAc(b1-2)Man(a1-6)][GlcNAc(b1-4)]Man(b1-4)GlcNAc(b1-4)GlcNAc; conditions: glycan notation: IUPAC condensed, linker removed; mutation: D151N
In short: as §1

[7] = target: HexA(a1-3)GalNAc4S(b1-4)GlcA(b1-3)GalNAc4S(b1-4)GlcA(b1-3)GalNAc4S(b1-4)GlcA(b1-3)GalNAc4S(b1-4)GlcA(b1-3)GalNAc4S(b1-4)GlcA(b1-3)GalNAc4S(b1-4)GlcA(b1-3)GalNAc4S(b1-4)GlcA(b1-3)GalNAc4S; conditions: glycan notation: IUPAC condensed, linker removed; mutation: D151N
In short: as §1

[8] = target: Gal(b1-4)GlcNAc(b1-2)Man(a1-6)[Man(a1-3)]Man(b1-4)GlcNAc(b1-4)GlcNAc; conditions: glycan notation: IUPAC condensed, linker removed; mutation: Y104F
In short: as §1

[9] = target: Gal(b1-4)GlcNAc(b1-2)[Gal(b1-4)GlcNAc(b1-4)]Man(a1-3)[Fuc(a1-3)[Gal(b1-4)]GlcNAc(b1-2)Man(a1-6)]Man(b1-4)GlcNAc(b1-4)GlcNAc; conditions: glycan notation: IUPAC condensed, linker removed; mutation: Y104F
In short: as §1

[10] = target: Glc(b1-3)Glc(b1-3)Glc(b1-3)Glc(b1-3)Glc(b1-3)Glc; conditions: glycan notation: IUPAC condensed, linker removed; mutation: Y104F
In short: as §1

Man(a1-3)Man(b1-4)GlcNAc = conditions: glycan notation: IUPAC condensed, linker removed; mutation: Y104F
In short: as §1

[11] = target: Xyl(b1-2)[Man(a1-3)][Man(a1-6)]Man(b1-4)GlcNAc(b1-4)GlcNAc; conditions: glycan notation: IUPAC condensed, linker removed; mutation: Y104F
In short: as §1

[12] = target: Glc(a1-2)Glc(a1-2)Glc(a1-2)Glc(a1-2)Glc; conditions: glycan notation: IUPAC condensed, linker removed
In short: as §1

[13] = target: Glc(b1-2)Glc(b1-2)Glc(b1-2)Glc(b1-2)Glc(b1-2)Glc; conditions: glycan notation: IUPAC condensed, linker removed
In short: as §1

[14] = target: Glc(a1-3)Glc(a1-3)Glc(a1-3)Glc(a1-3)Glc; conditions: glycan notation: IUPAC condensed, linker removed
In short: as §1

[15] = target: Glc(a1-3)Glc(a1-3)Glc(a1-3)Glc(a1-3)Glc(a1-3)Glc(a1-3)Glc(a1-3)Glc(a1-3)Glc(a1-3)Glc(a1-3)Glc(a1-3)Glc; conditions: glycan notation: IUPAC condensed, linker removed
In short: as §1

[16] = target: Glc(b1-2)Glc(b1-2)Glc(b1-2)Glc; conditions: glycan notation: IUPAC condensed, linker removed
In short: as §1

[17] = target: Glc(b1-3)Glc(b1-3)Glc(b1-3)Glc(b1-3)Glc(b1-3)Glc(b1-3)Glc(b1-3)Glc(b1-3)Glc(b1-3)Glc(b1-3)Glc(b1-3)Glc; conditions: glycan notation: IUPAC condensed, linker removed
In short: as §1

[18] = target: Glc(b1-3)Glc(b1-3)[Glc(b1-6)]Glc(b1-3)Glc(b1-3)Glc(b1-3)Glc(b1-3)Glc(b1-3)Glc(b1-3)Glc; conditions: glycan notation: IUPAC condensed, linker removed
In short: as §1

Glc(b1-4)Glc(b1-4)Glc = conditions: glycan notation: IUPAC condensed, linker removed
In short: as §1

[19] = target: Glc(b1-4)Glc(b1-4)Glc(b1-4)Glc(b1-4)Glc(b1-4)Glc(b1-4)Glc(b1-4)Glc; conditions: glycan notation: IUPAC condensed, linker removed
In short: as §1

[20] = target: Glc(b1-6)Glc(b1-6)Glc(b1-6)Glc; conditions: glycan notation: IUPAC condensed, linker removed
In short: as §1

[21] = target: Xyl(b1-4)Xyl(b1-4)Xyl(b1-4)Xyl(b1-4)Xyl(b1-4)Xyl; conditions: glycan notation: IUPAC condensed, linker removed
In short: as §1

B1: DC-SIGNR (Homo sapiens), Q9H2X3 (protein)
chain: QVSKVPSSLSQEQSEQDAIYQNLTQLKAAVGELSEKSKLQEIYQELTQLKAAVGELPEKSKLQEIYQELTRLKAAVGELPEKSKLQEIYQELTRLKAAVGELPEKSKLQEIYQELTRLKAAVGELPEKSKLQEIYQELTELKAAVGELPEKSKLQEIYQELTQLKAAVGELPDQSKQQQIYQELTDLKTAFERLCRHCPKDWTFFQGNCYFMSNSQRNWHDSVTACQEVRAQLVVIKTAEEQNFLQLQTSRSNRFSWMGLSDLNQEGTWQWVDGSPLSPSFQRYWNSGEPNNSGNEDCAEFSGSGWNDNRCDVDNYWICKKPAACFRDE
[1]
  glycan array binding signal (z-score): 1.64
[2]
  glycan array binding signal (z-score): -0.981

B2: ZG16p (Homo sapiens), O60844 (protein)
chain: ARSSSYSGEYGGGGGKRFSHSGNQLDGPITALRVRVNTYYIVGLQVRYGKVWSDYVGGRNGDLEEIFLHPGESVIQVSGKYKWYLKKLLFVTDKGRYLSFGKDSGTSFNAVPLHPNTVLRFISGRSGSLINAIGLHWDVYPSSCSRC
[3]; mutation: D151N
  glycan array binding signal (z-score): -0.565
[4]
  glycan array binding signal (z-score): -0.44
[5]
  glycan array binding signal (z-score): -0.565
[6]
  glycan array binding signal (z-score): -0.565
[7]
  glycan array binding signal (z-score): 5.03

B3: ZG16p (Homo sapiens), O60844 (protein)
chain: B2 chain with Y84F, N131D
[3]; mutation: Y104F
  glycan array binding signal (z-score): -0.485
[8]
  glycan array binding signal (z-score): -0.485
[9]
  glycan array binding signal (z-score): -0.485
[10]
  glycan array binding signal (z-score): 2.84
Man(a1-3)Man(b1-4)GlcNAc
  glycan array binding signal (z-score): 0.015
[11]
  glycan array binding signal (z-score): -0.331

B4: DC-SIGN (Homo sapiens), Q9NNX6 (protein)
chain: QVSKVPSSISQEQSRQDAIYQNLTQLKAAVGELSEKSKLQEIYQELTQLKAAVGELPEKSKLQEIYQELTRLKAAVGELPEKSKLQEIYQELTWLKAAVGELPEKSKMQEIYQELTRLKAAVGELPEKSKQQEIYQELTRLKAAVGELPEKSKQQEIYQELTRLKAAVGELPEKSKQQEIYQELTQLKAAVERLCHPCPWEWTFFQGNCYFMSNSQRNWHDSITACKEVGAQLVVIKSAEEQNFLQLQSSRSNRFTWMGLSDLNQEGTWQWVDGSPLLPSFKQYWNRGEPNNVGEEDCAEFSGNGWNDDKCNLAKFWICKKSAASCSRDEEQFLSPAPATPNPPPA
[12]
  glycan array binding signal (z-score): -0.838
[13]
  glycan array binding signal (z-score): 2.48

B5: laminarinase (Bacillus halodurans), Q9KBL8 (protein)
chain: EETIELEGEVIPARLLSTKVKALNYDDYHNVLIDRCVEGGESIRGLGDGSWIAFHDINLEQPTNLLTVRAANENKQAVLEIRADRVDGPLVSQSVIPPTGGLQAWTTVTAQVNGETSEIRDLYLVFKGEFQLSWFSFS
[14]
  glycan array binding signal (z-score): -0.688
[15]
  glycan array binding signal (z-score): -0.654
[16]
  glycan array binding signal (z-score): 0.121
[1]
  glycan array binding signal (z-score): 2.57
[17]
  glycan array binding signal (z-score): 2.38
[2]
  glycan array binding signal (z-score): 2.46
[18]
  glycan array binding signal (z-score): 2.85
Glc(b1-4)Glc(b1-4)Glc
  glycan array binding signal (z-score): -0.573
[19]
  glycan array binding signal (z-score): -0.428
[20]
  glycan array binding signal (z-score): -0.324
[21]
  glycan array binding signal (z-score): -0.466
